Source: PubChem
JMJD2C inh: inhibitors of human GASC-1 (JMJD2C) demethylase; Q9H3R0; GST-JMJD2C(1-420) H3K9me3 demethylation, DELFIA europium; inhibition, % at 2.35 µM; 0.069% of 330,000 active;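 active = more than half of a compound's replicate wells show inhibition beyond 50%, single wells judged on their own value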;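 note: signal counts dimethyl H3K9 product captured on neutravidin plate; 0% = median of DMSO wells and 100% = 0.3 times that DMSO median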
PP1 counter: blocks human PP1-alpha phosphatase, a PP5 counter-screen; P62136; purified PP1alpha, OMFP fluorescence; inhibition, % at 6.7 µM; 0.9% of 320,000 active; AID 2235;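 active = inhibition above the mean inhibition of all tested compounds plus 3 SD, computed separately for each screening campaign, cut at about 15% in these data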
PG9 Ab binder: PG9 antibody binding by small molecule. 0.43% of 360,000 active. inhibition, % at 6.7 µM. TR-FRET gp120-PG9 antibody binding. AID 624416; in the data active = inhibition above about 8.5%
Rev-erbA mod: Rev-erb alpha (human) modulation; P20393; Rev-erbα–FITC-DNA binding, fluorescence polarization, 90 min; activity, % at 10 µM; 0.79% of 370,000 active; AID 1259318;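 active = activity above about 14%, limit read from the data; passing the limit was not always enough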;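 note: 0% = DMSO wells with 35 nM protein and 100% = DMSO wells with 750 nM protein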
Target sequence (P20393 whole entry, looked up): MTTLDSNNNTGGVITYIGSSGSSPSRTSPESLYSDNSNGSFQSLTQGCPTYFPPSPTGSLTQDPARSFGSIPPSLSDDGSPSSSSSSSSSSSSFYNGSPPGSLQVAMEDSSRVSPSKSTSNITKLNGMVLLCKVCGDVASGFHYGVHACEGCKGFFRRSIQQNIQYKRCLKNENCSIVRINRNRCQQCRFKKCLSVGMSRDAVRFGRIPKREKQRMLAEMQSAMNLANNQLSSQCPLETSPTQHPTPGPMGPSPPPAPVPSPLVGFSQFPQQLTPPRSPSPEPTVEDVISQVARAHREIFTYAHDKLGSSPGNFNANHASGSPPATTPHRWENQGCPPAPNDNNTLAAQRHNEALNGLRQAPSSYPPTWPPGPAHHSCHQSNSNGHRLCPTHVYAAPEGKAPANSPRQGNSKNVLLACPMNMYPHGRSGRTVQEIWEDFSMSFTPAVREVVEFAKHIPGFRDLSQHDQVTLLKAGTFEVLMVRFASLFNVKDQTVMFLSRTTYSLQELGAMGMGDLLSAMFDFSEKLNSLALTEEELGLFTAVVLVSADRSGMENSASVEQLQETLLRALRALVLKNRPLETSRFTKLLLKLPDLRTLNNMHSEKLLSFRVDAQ
PP5 inh: PP5 (human) phosphatase inhibition. inhibition, % at 6.7 µM. AID 1987. P53041. purified PP5c, OMFP substrate fluorescence. 0.18% of 320,000 active;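 active = inhibition above the campaign's mean inhibition across all tested compounds plus 3 SD, cut at about 9.5% in these data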;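 note: 0% = DMSO only and 100% = 100 µM cantharidin control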
proKLK7 act: activators of human kallikrein-7 zymogen; 0.9% of 370,000 active; P49862; purified proKLK7, EDANS-DABCYL substrate fluorescence; 100% is mature enzyme control, 0% vehicle; activation, % at 7 µM;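 active = activation above the mean of all tested compounds plus 3 SD, computed per campaign excluding outliers beyond control limits, cut at about 13% in these data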
proKLK7 act conf: confirmation of human kallikrein-7 zymogen activators | shares compounds with proKLK7 act | 68% of 3,200 active | AID 686949 | activation, % at 7 µM | purified proKLK7, EDANS-DABCYL substrate fluorescence; scaled: vehicle 0, mature enzyme 100;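 active = activation, as change over the incubation, above the mean of all tested compounds plus 3 SD, cut at about 13% in these data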
EDANS-DABCYL int: optically interferes with EDANS-DABCYL signal, flagging KLK7 hits. EDANS-DABCYL substrate fluorescence interference, no enzyme, 4 h; solvent 0%, active enzyme control 100%. shares compounds with proKLK7 act. 80% of 3,200 active. activation, % at 7 µM;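 active = activation above the all-compound mean plus 3 SD, ignoring values outside control-based bounds, cut at about 4.8% in these data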;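 note: value is the 4 h activation minus the activation read at time zero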
EDANS interf: optically interferes with EDANS-DABCYL fluorescence, kallikrein-7 activator counter-screen; shares compounds with proKLK7 act; EDANS-DABCYL peptide fluorescence interference, no enzyme; EC50, µM; 20% of 250 active;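 active = compounds that raise the fluorescence signal in this interference counterscreen, with EC50 at or below 10 µM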;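 note: intact quenched peptide substrate alone read at 355 nm excitation and 520 nm emission; signal is fluorescence gain from T0 to T4 after four hours at room temperature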
* = called active by the depositor; i = inactive; . = no result shown. Most compounds without a hit are left out; they make up all but 2.8% or so of the library.

SMILES | JMJD2C inh | PP1 counter | PG9 Ab binder | Rev-erbA mod | PP5 inh | proKLK7 act | proKLK7 act conf | EDANS-DABCYL int | others
Nc1ccccc1/C=C/c1ccccc1N | . | . | -3.5 | -5.4 | . | 84.7* | 60.7* | 65.6*
CC[C@@]1(O)C(=O)OCc2c1cc1n(c2=O)Cc2cc3c(N)cccc3nc2-1 | 8.9 | 1.5 | -13.4 | -17.6 | 1.1 | 26.8* | 78.2* | 90.0*
O=C(/C=C/c1ccco1)c1ccccc1O | -1.3 | -2.1 | -1.7 | -1.6 | 3.3 | 8.3 | . | .
COc1ccc2cc3cc(C(=O)Nc4ccc(F)cc4)sc3nc2c1 | . | . | . | -17.9 | . | . | . | .
COc1ccc(CNC(=O)c2cc3ccccc3oc2=O)cc1 | 10.5 | 5.3 | -1.1 | -2.8 | -2.1 | -0.6 | . | .
CC(C)(C)N(Cc1ccccc1)C(=O)COC(=O)Cn1cnc2ccccc2c1=O | 1.2 | -3.5 | -1.4 | 1.5 | 2.5 | 14.7* | 0.9 | 0.6
O=C(C=Cc1ccco1)c1cc(Cl)ccc1O | . | . | -2.1 | 2.7 | . | 35.3* | -0.1 | 1.4
Cc1ccc2nc(N3CCC(C(=O)O)CC3)nc(-c3ccccc3)c2c1 | 7.8 | -4.2 | -1.2 | -4.7 | 0.5 | 6.4 | . | .
Cc1ncc(CO)c(/C=N/NC(=O)c2ccccc2Br)c1O | 4.5 | -7.5 | -3.8 | 0.9 | 3.1 | 28.0* | -88.2 | -76.4
COc1ccc(CCNC(=O)Nc2ccc3c(c2)c(=O)n(C)n3Cc2ccc(F)cc2)cc1OC | . | . | -1.0 | -5.2 | . | 11.5 | . | .
CC(=O)c1ccc(NC(=O)c2ccccc2Sc2ncnc3sc(C)c(C)c23)cc1 | -0.7 | -0.3 | -1.1 | -0.8 | -0.2 | 0.9 | . | .
O=C(OC12CCCN(C1)/C(=C/c1cccnc1)C2)c1cccc(F)c1 (centres undefined) | . | . | . | 1.2 | . | 0.9 | . | .
Cc1oc2c(c(C)cc3oc(=O)c(CC(=O)NCC(=O)NCC(=O)O)c(C)c32)c1C | 9.2 | 0.2 | -0.1 | -7.2 | -0.1 | 0.3 | . | .
COC(=O)CC1=C(C(=O)OC)[C@@H](c2ccccc2[N+](=O)[O-])C(C#N)=C(N)O1 | 39.2 | -2.6 | -0.7 | -6.0 | -1.0 | 38.5* | 89.8* | 71.0* | EDANS interf=8.67*
CCc1ccccc1NC(=O)CSc1nc2ccccc2nc1N1CCOCC1 | -1.4 | -3.7 | -0.2 | 14.6 | 3.6 | 0.4 | . | .
COc1ccc(-c2c(NC(=O)C(C)C)n(C)c3ccccc3c2=O)cc1 | -2.1 | -2.3 | -1.1 | -3.3 | -0.6 | 16.3* | 17.5* | 19.8*
CN(C)c1ccc2nc3ccc(=O)cc-3sc2c1 | . | . | -451.6 | -30.0 | . | 54.3* | 142.5* | 132.7*
COc1cc2oc3cc(C)oc(=O)c3c2cc1OC | 4.1 | 1.1 | 0.4 | 0.8 | 3.0 | 35.4* | 59.5* | 72.8*
COC(=O)C1=CN(Cc2ccc(OC)c(OC)c2)C=C(C(=O)OC)C1c1cccc(O)c1 | 0.5 | -1.9 | -1.0 | -2.1 | -0.2 | 16.6* | -55.4 | -70.0
O=C(NCc1ccco1)/C(=C/c1ccc(C(F)(F)F)cc1)c1nc2ccccc2[nH]1 | -11.6 | 2.4 | 0.6 | 1.2 | -1.6 | 61.1* | 84.1* | 95.9*
O=c1c(-c2ccc(Br)cc2)coc2c(CN3CCOCC3)c(O)ccc12 | 3.4 | 3.6 | 0.1 | 1.4 | 1.5 | 14.4* | 13.3* | 5.8* | EDANS interf=>69.5
COc1ccc(Nc2nc3cc(C)ccc3cc2C#N)c(OC)c1 | 7.8 | -1.7 | -0.5 | 1.1 | 0.9 | 0.5 | . | .
COc1ccc2cc(C(=O)C3CCCN(Cc4cccc(C)n4)C3)ccc2c1 (centres undefined) | 1.7 | 1.0 | 1.2 | -2.8 | 4.0 | 45.3* | -18.5 | -19.6
O=C(NCCc1ccccc1Cl)[C@@H]1CCCN1C(=O)[C@@H](NC(=O)N1CCOCC1)c1ccccc1 | . | . | -2.6 | -7.8 | . | -0.2 | . | .
Oc1ccc(CN2CCCCC2)c2cccnc12 | 0.8 | 3.1 | -0.2 | -3.4 | 1.5 | -0.2 | . | .
SMILES | JMJD2C inh | PP1 counter | PG9 Ab binder | Rev-erbA mod | PP5 inh | proKLK7 act | proKLK7 act conf | EDANS-DABCYL int | others
CC(=O)NC(Cc1ccc(O)cc1)C(=O)O (centres undefined) | . | . | . | 3.8 | . | . | . | .
O=C(Nc1ccccc1)c1ccccc1N=Cc1cccc(O)c1 | 1.1 | -0.7 | -1.2 | -5.5 | -6.4 | 31.6* | 15.4* | 16.7*
CCOC(=O)/C(C#N)=C/c1ccc(OCC(=O)Nc2ccc(C)c(C)c2)c(OC)c1 | -1.4 | -0.5 | -1.1 | 3.1 | 1.1 | 0.6 | . | .
COc1ccc(-c2cc(=O)c3cc(OC)ccc3o2)cc1 | 1.1 | -4.4 | 1.2 | 7.2 | 0.8 | 2.7 | . | .
CS(=O)(=O)Nc1ccc(-c2cnc3cccnn23)cc1 | . | . | -0.6 | 3.9 | . | 76.2* | 13.5* | 11.2* | EDANS interf=i
COc1ccc(CNCc2ccncc2)c(OC)c1 | -15.1 | -0.2 | -0.3 | -1.5 | -6.4 | 0.0 | . | .
CCCOc1nccc2c1n(C)c(=O)n2C | . | . | . | 8.2 | . | 0.3 | . | .
COc1ccc(CNC(=O)CSc2nc(-c3ccccc3)cc(-c3cccs3)c2C#N)cc1 | 9.4 | 7.6 | 3.0 | 8.5 | 1.1 | -0.2 | . | .
Cc1ccc(-c2nc3ccccc3n2C)o1 | -6.6 | 5.3 | -2.2 | -2.8 | 1.4 | -1.2 | . | .
Cc1ccc(C2CC(=O)C=C(NCc3ccccc3)C2)cc1 (centres undefined) | -2.1 | -2.4 | -0.8 | 5.2 | 1.1 | -0.3 | . | .
O=C(COC(=O)c1cc(Cl)ccc1O)Nc1cc(C(F)(F)F)ccc1N1CCOCC1 | 16.5 | . | 0.4 | 3.2 | . | 15.9* | 22.7* | 21.8*
CC(=C\C=O)/C(C)=C/CC[C@@H]1O[C@@H]2C[C@@H]3O[C@](C)(C[C@H]4C[C@H](O)[C@@H]5O[C@@H]6C[C@H](O)[C@@H](C)O[C@@]6(C)CC[C@H]5O4)[C@@H](O)CC[C@@]3(C)O[C@H]2[C@@H](O)[C@@H]1C | . | . | . | 1.3 | . | . | . | .
O=C(NCC1CCN(C(=O)C(=O)c2cc3ccccc3o2)CC1)c1ccc2c(c1)OCC2 | . | . | -1.2 | -2.6 | . | -0.2 | . | .
c1ccc(-c2nc(-c3ccc(-c4ccon4)s3)no2)cc1 | 3.4 | 1.4 | -0.2 | 9.8 | 0.3 | -0.3 | . | .
Cc1c(O)cnc2nn(-c3ccccc3)c(=N)n12 | . | . | 0.8 | -7.2 | . | 40.4* | 16.8* | 17.4*
CCOC(=O)C1=NN(c2ccccc2)C2C(=O)N(c3ccccc3OC)C(=O)C12 (centres undefined) | -3.6 | 1.0 | 0.7 | -2.9 | 0.2 | 18.9* | 2.7 | -0.3
CCOC(=O)C1CCN(C(=O)c2cc3c(=O)n4ccccc4nc3s2)CC1 | 1.7 | 1.1 | 1.4 | 9.8 | 2.4 | 42.0* | 68.4* | 70.8*
